For test [1], the target named is T1, Aspartate--tRNA(Asp/Asn) ligase (Mycobacterium tuberculosis (strain ATCC 25618 / H37Rv)) (UniProt P9WFW3). Also: in the data most compounds retested in dose-response had high values.
T1 sequence (whole entry): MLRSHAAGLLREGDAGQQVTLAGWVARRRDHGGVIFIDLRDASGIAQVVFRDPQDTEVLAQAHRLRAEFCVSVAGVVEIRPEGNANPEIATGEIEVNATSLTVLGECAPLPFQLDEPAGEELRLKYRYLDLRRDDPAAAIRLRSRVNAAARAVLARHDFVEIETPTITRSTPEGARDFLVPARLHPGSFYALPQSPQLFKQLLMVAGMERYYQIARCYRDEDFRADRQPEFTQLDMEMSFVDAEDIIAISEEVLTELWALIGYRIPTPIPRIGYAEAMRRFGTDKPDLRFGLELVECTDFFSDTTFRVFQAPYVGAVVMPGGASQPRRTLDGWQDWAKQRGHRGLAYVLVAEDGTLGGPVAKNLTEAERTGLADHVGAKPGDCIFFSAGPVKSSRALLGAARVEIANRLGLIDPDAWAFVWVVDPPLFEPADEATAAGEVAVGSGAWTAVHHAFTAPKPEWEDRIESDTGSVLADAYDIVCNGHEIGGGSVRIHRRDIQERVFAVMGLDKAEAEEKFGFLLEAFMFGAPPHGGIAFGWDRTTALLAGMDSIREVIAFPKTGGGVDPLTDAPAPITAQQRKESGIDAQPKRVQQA
In words: Assay for Asp RNA synthetase-1 from Mycobacterium tuberculosis. Format: functional. Further details: scale not given: direction of the effect not stated beside the values. As to conditions: 30 µM.

In test [2] the target is Shiga toxin 2 (Escherichia coli O157:H7) (UniProt P09385+P09386). The experiment in a line: E. coli 0.157:H7 Shiga Toxin SOP - stx2 screening assay. Further details: scale not given: direction of the effect not stated beside the values. Particulars: 30 µM. Format: functional.

With `Oc1nc(N2CCOCC2)nc2c1CCN(Cc1cccnc1)CC2`, the Percent Effect was 0.849% in test [1] and -13.5% in test [2].

For `Cc1ccc(C)c(OC2CCN(C(=O)c3ccc(O)nc3)CC2)c1`, the Percent Effect is -0.922% in test [1] and 26.4% in test [2].

For `Cc1nc(-c2cccc(C(=O)O)c2)cc(C2CCN(C(C)C)C2)n1` (stereo not drawn), the Percent Effect in test [1] was -4.63%; in test [2] it was 4.12%.

Turning to `Cc1cnn(CCC(=O)N2CCN(c3nc(C)cs3)CC2)c1`, the Percent Effect in test [1] is -4.11%; in test [2] it was -15.5%.

`CC(C)N1CCn2c(nc3cc(C(N)=O)ccc32)C1`: the Percent Effect in test [1] was 0.319%; in test [2], -34%.

Regarding `COc1ccc(F)cc1C(=O)N(C)Cc1cc(C)on1`, the Percent Effect is -3.3% in test [1] and -29.3% in test [2].

Turning to `CCOC(C)c1nc(CN2CCC(CNC(C)=O)CC2)cs1` (stereo not drawn), the Percent Effect in test [1] is -2.51%; in test [2] it was 3.11%.

Regarding `Cn1cc(Br)c(=O)c(NS(=O)(=O)c2ccc(F)cc2)c1`, the Percent Effect in test [1] is -2.87%; in test [2], -1.63%.

Take `Cn1cc(C2CCCN2Cc2csc(C(C)(C)C)n2)cn1` (stereo not drawn): the Percent Effect in test [1] was -4.83%; in test [2] it was -11.7%.

For the compound `Cc1cccc2c1OCCC2NCc1c(C)nn(C)c1N(C)C` (stereo not drawn), the Percent Effect in test [1] was determined as 0.256%; in test [2], 28.5%.

On to `CN(C)c1ccc(CCNC(=O)NCc2ccc(N(C)C)nc2)cc1`, for which the figures for the Percent Effect in test [1] and in test [2] were 2.84% and 5.6%, respectively.

`O=C1CO[C@@H]2CN(S(=O)(=O)c3ccccc3)C[C@H]2N1CC1CC1`: the figures for the Percent Effect in test [1] and in test [2] were 5.5% and -3.47%, respectively.

As for `CC(C)NC(=O)N1CCN(CC2CC2)CC2(CC(=O)N(C)C2)C1` (stereo not drawn), the figures for the Percent Effect in test [1] and in test [2] were 0.324% and -11.9%, respectively.

Take `CN1CCC(c2cccc(Cc3ccc(F)cc3)n2)CC1`: the results for the Percent Effect in test [1] and in test [2] were -0.194% and -29.1%, respectively.

For the compound `NC(=O)C1CCCN(C(=O)c2cnc3c(cnn3C3CCCC3)c2)C1` (stereo not drawn), the values for the Percent Effect in test [1] and in test [2] were -6.91% and -20.7%, respectively.

Regarding `O=C(c1cn(-c2ccccc2Cl)nn1)N1CCCSCC1`, the Percent Effect was found to be 0.212% in test [1] and 5.41% in test [2].

For the compound `CCC(C)NC(=O)Nc1ccc(CN2CCOC2=O)cc1` (stereo not drawn), the Percent Effect in test [1] was -0.167%; in test [2], -47.4%.

On to `O=C(CN1CCOC(Cn2cccn2)C1)Nc1nncs1` (stereo not drawn), for which the Percent Effect is -1.58% in test [1] and -15.4% in test [2].

As for `COCCOCc1cccc(NC(=O)N2CCCC2c2ccncc2)c1` (stereo not drawn), the values for the Percent Effect in test [1] and in test [2] were -1.56% and 18.6%, respectively.

(Values after ChEMBL document CHEMBL3988442, “University of Dundee, Small-Polar-MMV Screening Library” (2021).)
